M1 PAM: human M1 muscarinic receptor positive allosteric modulators, primary screen, CHO-K1 cells, Fluo-8 calcium fluorescence, 1536-well; Muscarinic acetylcholine receptor M1 (Homo sapiens), P11229; CHO-K1 hM1, ACh EC20; 0% = ACh EC20, 100% = maximal ACh; activation, % at 3 µM; 360,000 compounds, 0.088% hits; AID 588819, 2011; in the data active means activation above about 19%, passing the limit was not always enough
Target sequence (P11229 whole entry, looked up): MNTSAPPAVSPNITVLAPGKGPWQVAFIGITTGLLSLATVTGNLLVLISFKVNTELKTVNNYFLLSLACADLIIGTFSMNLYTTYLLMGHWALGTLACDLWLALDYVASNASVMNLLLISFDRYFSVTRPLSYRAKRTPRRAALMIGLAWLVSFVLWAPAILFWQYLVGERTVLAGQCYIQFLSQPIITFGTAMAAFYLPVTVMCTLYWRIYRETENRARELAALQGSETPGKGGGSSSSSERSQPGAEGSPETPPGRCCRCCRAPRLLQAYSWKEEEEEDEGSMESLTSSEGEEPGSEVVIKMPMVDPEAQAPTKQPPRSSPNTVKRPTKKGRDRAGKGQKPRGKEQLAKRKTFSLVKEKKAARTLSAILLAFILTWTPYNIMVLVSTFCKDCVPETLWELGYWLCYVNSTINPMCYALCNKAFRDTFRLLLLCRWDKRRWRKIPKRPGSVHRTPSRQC
CHO-K1 Ca antag: M1 antagonist counterscreen hit in parental CHO-K1 cells; ATP-induced calcium, Fluo-8 fluorescence; inhibition, % at 3 µM; 360,000 compounds, 0.6% hits;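 active means inhibition above a per-plate cutoff, the plate's mean sample inhibition plus 3 SD, cut at about 24% in these data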
CHRM1 antagonist: human M1 muscarinic receptor antagonists, primary screen, CHO-K1 cells, Fluo-8 calcium fluorescence, 1536-well; CHO-K1 hM1, ACh EC80 antagonist; inhibition, % at 3 µM; 360,000 compounds, 1.3% hits;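 active means percent inhibition above its own plate's cutoff, namely the mean of that plate's compound wells plus 3 SD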;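 further: peak over basal fluorescence ratio during 140 s after agonist addition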
CHRM1 agonist: human M1 muscarinic receptor agonists, primary screen, Fluo-8 calcium fluorescence, CHO-K1 cells, HTS | CHO-K1 hM1, agonist mode; 0% DMSO, 100% acetylcholine EC100 | Muscarinic acetylcholine receptor M1 (Homo sapiens), P11229 | 360,000 compounds, 0.33% hits | activation, % at 3 µM | AID 588814, 2011;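 active means activation above the run's mean compound activation plus 3 SD, cut at about 16% in these data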;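 further: peak over basal fluorescence ratio within a 140 s kinetic read after compound addition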
CHO-K1 Ca ag: counter-screen for M1 agonists: effect in parental CHO-K1 cells | 360,000 compounds, 0.48% hits | activation, % at 3 µM | Fluo-8 calcium fluorescence; scaled to maximal ATP response, vehicle zero; in the data active means activation above about 15%;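 further: untransfected CHO-K1 host cells lacking M1 receptor as counterscreen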
M1 PAM parental: nonselective calcium activators in parental CHO-K1 cells, primary screen, counter-screen for M1 PAM project, cell-based, Fluo-8 calcium fluorescence, full deck, 1536-well | ATP EC20; 0% at ATP EC20, 100% at ATP max | activation, % at 3 µM | 360,000 compounds, 0.02% hits;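 active means activation above the run cutoff, the mean activation of all test compounds plus 3 SD, cut at about 40% in these data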;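 further: peak over basal fluorescence ratio in a 140 s read after ATP addition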
Each line names hits and unclear results; the compound was inactive in the other large screens; ! = not confirmed by another sample. Shown are actives, neighbours in structure and some others; about 2.4% of the full set was active somewhere.

O=C(Nc1ccc(S(=O)(=O)N2CCCC2)cc1)c1ccc(CN2CCc3ccccc3C2)cc1	CHRM1 antagonist 39.3
O=C1C(Cl)=C(N2CCN(Cc3ccccc3)CC2)C(=O)N1Cc1ccccc1	CHRM1 antagonist 57
COc1cc(CN2CCN(C(O)(c3ccccc3)c3ccccc3)CC2)cc(OC)c1OC	CHRM1 antagonist 62
Cc1ccc(-c2ccc(CN3C(C)C(=O)N(Cc4cn(CC5CCCCC5)nn4)CCS3(=O)=O)cc2)cc1 (stereo not drawn)	none
O=C(NCc1ccccc1)C(c1ccccc1)N(Cc1ccc2c(c1)OCO2)C(=O)Cc1cccs1 (stereo not drawn)	CHRM1 antagonist 45
O=C(Nc1nc2ccccc2[nH]1)NC1CCCCC1	CHO-K1 Ca ag 23.4
Cc1ccccc1-c1nc(NCCN(C)C)nc2ccsc12	CHRM1 antagonist 88
Cc1ccc(C)c(NC(=O)C(c2ccccc2)N2CCN(CC(=O)N3CCOCC3)CC2)c1 (stereo not drawn)	none
N#CCc1c(C#N)c(N)nc(N2CCN(C=O)CC2)c1C#N	CHO-K1 Ca antag 24
O=C1CCC(=O)c2ccc3c4c(ccc1c24)CC3	none
CN1CCC(=C2c3ccccc3CCc3sccc32)CC1	CHRM1 antagonist 98
CCc1ccc(C(C)NC(=S)NCc2ccc(F)cc2)cc1 (stereo not drawn)	CHRM1 antagonist 40
CCc1cc(OCCCCNCc2ccccc2)ccc1Cl	CHO-K1 Ca ag 17
CCCC(=O)Nc1nnc(Cc2ccccc2)s1	CHO-K1 Ca antag 30.9
Cc1ccc(C2C(C#N)=C(N)SC(N)=C2C#N)c(C)c1	CHRM1 agonist 19.6
CCCCCC(=O)Nc1cc(S(=O)(=O)N2CCOCC2)ccc1Oc1ccc(OCC)cc1	none
Fc1cc(Cl)ccc1Nc1nc(NCc2ccccc2)nc2ccsc12	none
COCCNC(=O)C1CCCN(Cc2ccccc2)CC1 (stereo not drawn)	none
CCN(c1ccc(NS(=O)(=O)c2cc(Cl)ccc2Cl)cc1)C(C)C	CHRM1 antagonist 75.5
NC(=O)c1nnsc1-c1ccco1	none
Cc1ccc(S(=O)(=O)NC2CC(C)(C)N(O)C(C)(C)C2)cc1	none
COc1ccccc1C/C(N)=N/OC(=O)c1ccco1	none
CC(OC(=O)CCCOc1ccccc1)C(=O)NC(N)=O (stereo not drawn)	CHO-K1 Ca antag 28
CCN(CC)S(=O)(=O)c1ccc(NC(=O)CC(NC(C)=O)c2ccccc2)cc1 (stereo not drawn)	none
O=C(CSc1nc2ccccc2s1)N1c2ccccc2Sc2ccc(C(F)(F)F)cc21	none
CC(C)CC(c1nnnn1Cc1cccs1)N1CCN(c2nc3ccccc3s2)CC1 (stereo not drawn)	none
COC(=O)c1ccc2nc(NC(=O)C(C)(C)C)sc2c1	CHO-K1 Ca ag 17
O=C(Nc1cccc(OC(F)(F)F)c1)C1Cc2c(-c3cccc(F)c3)ccnc2O1 (stereo not drawn)	none
COc1ccc(CNC(=O)c2cc(S(=O)(=O)N3CCCCC3)ccc2Cl)cc1OC	none
C#Cc1cccc(Nc2nc(NCc3ccccc3OC)nc3ccsc23)c1	CHRM1 antagonist 34.6
CN1CCN(S(=O)(=O)c2ccc(NC(=O)c3cccc(S(=O)(=O)N4CCCC4)c3)cc2)CC1	CHRM1 antagonist 98
COc1ccccc1N=C1NC(=O)/C(=C/c2ccc(N(C)C)cc2)S1	CHO-K1 Ca antag 29, CHRM1 agonist 22, CHO-K1 Ca ag 32
CC(Oc1ccccc1)C(=O)Nc1ccc(NC(=O)c2ccccc2)cc1 (stereo not drawn)	none
COc1ccc(-c2noc(-c3csc([C@@H]4O[C@H](CO)[C@H](O)[C@H](O)[C@H]4O)n3)n2)cc1OC	none
NS(=O)(=O)c1ccc(NC(=O)CSc2nnc(Cc3cccs3)n2-c2ccccc2)cc1	none
CCSc1nnc(NC(=O)c2ccccc2C)s1	CHRM1 antagonist 53
COc1ccccc1CCC(=O)N(C)CC(=O)Nc1ccc(Cl)c(C(F)(F)F)c1	none
COc1ccccc1NS(=O)(=O)c1cccc(NC(=O)Nc2ccc(Cl)cc2)c1	CHO-K1 Ca antag 38.1, CHRM1 antagonist 44.0
CCN(C(=O)CSc1nc(N)cc(N)n1)C1CCS(=O)(=O)C1 (stereo not drawn)	none
Cc1c(/C=N/NC(=O)c2sc3ccccc3c2Cl)cnn1C	CHO-K1 Ca antag 25.7
O=C(C/C=N\OCc1ccc([N+](=O)[O-])cc1)Nc1ccc(F)cc1F	CHO-K1 Ca ag 29.4
CC(C)CNC(=O)COC(=O)C1c2ccccc2Oc2ccccc21	none
COc1cccc(CN(C)C(=O)c2cccc(S(=O)(=O)NCc3ccccc3)c2)c1OC	none
CCN(CC)C(=O)[C@H]1CC(CC(=O)NCc2ccc(OC)c(OC)c2)C(=O)N2CCc3c([nH]c4ccc(OC)cc34)[C@]12C (stereo partly drawn)	none
O=C(NCc1ccncc1)C(=O)NCc1ccncc1	none
CCc1noc(C)c1C(=O)Nc1nc(-c2ccc(OC)cc2OC)cs1	none
COCCOC(=O)CSc1ncccc1-c1nc2cc(C)c(C)cc2[nH]1	none
COc1ccc(NC2=NCCC(=O)N2Cc2cccs2)cc1	CHO-K1 Ca antag 29.6
CC(=O)NN1C(=O)/C(=C/c2ccc(Br)o2)SC1=S	M1 PAM 21
O=C(c1ccc(Cl)cc1)C1CCN(C(=S)Nc2ccccc2)CC1	none
CC(=O)Nc1ccc(NC(=O)C2CC(=O)N(Cc3ccco3)C2)cc1 (stereo not drawn)	none
O=C(COc1ccc2c(c1)OCO2)Nc1ccccc1F	none
Cc1c(S(=O)(=O)Nc2ccc(Br)cc2)c(=O)n(C)c(=O)n1C	CHRM1 antagonist 30
CC[N+]1(C)CCC(=C2c3ccccc3CC(=O)c3sccc32)CC1 (stereo not drawn)	CHRM1 antagonist 98.3
OCCCCNCc1ccc(OCc2ccccc2Cl)cc1	CHRM1 antagonist 44
COc1ccc(CCNC(=O)CSc2nc3[nH]ncc3c(=O)n2-c2ccc(Br)cc2)cc1OC	CHRM1 agonist 24.8
CCOC(=O)C1CCCN(C2CC(=O)N(c3ccc(C(C)C)cc3)C2=O)C1 (stereo not drawn)	CHRM1 agonist 18
O=C(NCCCN1CCc2ccccc2C1)Nc1ccc(Br)cc1	CHRM1 antagonist 44
COc1ccc(OCCOc2ccc(/C=C3\C(=N)N4N=C(C)SC4=NC3=O)cc2)cc1	none
CC1(C)CC(=O)C=C(Nc2ccc(C(=O)O)cc2)C1	none

Source: PubChem BioAssay (The Scripps Research Institute Molecular Screening Center)
